Experimental data published in PubChem BioAssay (EPA / NIEHS).
Where “and” joins values, the source holds several entries; their conditions need not be identical. Equal values may be shown once. Records with an inconclusive call do not appear. The source holds several records for some structures; these can differ, active in one and inactive in another. Calls of active or inactive are those of the source. How the source made its calls: active means hit-call score of the fitted dose curve at least 0.9, where 1 is the maximum; inconclusive means response in the unintended direction; inactive means score below 0.9.

Test system: not listed separately
Assay: TOX21_p53_BLA_p4_viability: Viability Assessment in the Tox21 HCT-116 p53 Agonism Beta-lactamase Assay, Phase 4 (AID 2283597);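 further: hits lower the luminescence signal meaning cytotoxicity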
How it was run: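 We seeded HCT116 p53 reporter cells at 4000/well and waited 5 h. We then added compounds in DMSO at a 217-fold dilution and incubated for 16 h. Viability was read as CellTiter-Glo luminescence after 30 min at RT.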

SMILES | outcome | AC50
CNC(=C[N+](=O)[O-])NCCSCc1csc(CN(C)C)n1 | inactive | 
O=C1CCCCCCCCCCCCCC1 | inactive | 
CCCCCCC(O)CCCCCCCCCCC(=O)OC (stereo unspecified) | inactive | 
COC(=O)c1ccccc1 | inactive | 
CC/C=C\CC/C=C/C(OCC)OCC | inactive | 
C=CCOCC(CC)(CO)COCC=C | inactive | 
CCO[Si](CCCN)(OCC)OCC | inactive | 
O=[N+]([O-])c1ccccc1C(F)(F)F | inactive | 
CCC(=O)OCc1ccc(OC)cc1 | inactive | 
CCc1cc(C(N)=S)ccn1 | inactive | 
COc1cccc(OC)c1C(=O)O | inactive | 
CCCCCC1CCCC(=O)O1 (stereo unspecified) | inactive | 
COC(=O)[C@]1(C)CCC[C@@]2(C)[C@H]1CC=C1C=C(C(C)C)CC[C@@H]12 | inactive | 
Cc1cc2nc3c(=O)[nH]c(=O)nc-3n(C[C@H](O)[C@H](O)[C@H](O)CO)c2cc1C | inactive | 
CCCCCCC1CCCC(=O)O1 (stereo unspecified) | inactive | 
c1ccc(CNc2ncnc3nc[nH]c23)cc1 | inactive | 
NC(=O)c1ccc(N)cc1 | inactive | 
CC(C)=CCOC(=O)c1ccccc1 | inactive | 
CC(C)(C)NC(=O)[C@@H]1CN(Cc2cccnc2)CCN1C[C@@H](O)C[C@@H](Cc1ccccc1)C(=O)N[C@H]1c2ccccc2C[C@H]1O | inactive | 33.2 µM (active)
Oc1cccc2ccccc12 | inactive | 
Oc1ccc(Oc2ccccc2)cc1 | inactive | 
CC(=O)CCc1ccccc1 | inactive | 
CN(C)c1ccc(C(c2ccccc2)c2ccc(N(C)C)cc2)cc1 | inactive | 
c1ccc2c(c1)Oc1ccccc1S2 | inactive | 
CCCCCC[C@@H](O)C/C=C\CCCCCCCC(=O)O | inactive | 40.5 µM (active) and 27.9 µM (active)

Target: Cellular tumor antigen p53 (Homo sapiens) (UniProt P04637)
Sequence (P04637 whole entry, looked up): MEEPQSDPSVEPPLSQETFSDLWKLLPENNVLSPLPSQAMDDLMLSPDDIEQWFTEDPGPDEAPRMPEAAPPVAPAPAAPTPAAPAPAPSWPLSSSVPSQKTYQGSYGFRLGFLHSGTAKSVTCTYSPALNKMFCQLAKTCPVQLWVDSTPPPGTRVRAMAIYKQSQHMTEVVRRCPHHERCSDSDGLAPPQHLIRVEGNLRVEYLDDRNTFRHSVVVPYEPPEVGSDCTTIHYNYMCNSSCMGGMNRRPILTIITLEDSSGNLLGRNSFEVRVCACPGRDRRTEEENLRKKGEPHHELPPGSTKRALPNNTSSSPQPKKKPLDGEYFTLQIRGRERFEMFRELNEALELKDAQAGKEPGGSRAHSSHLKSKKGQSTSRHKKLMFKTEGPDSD
Assay: TOX21_p53_BLA_p5_ratio: Tox21 HCT-116 p53 Agonism Beta-lactamase Assay, Ratio, Phase 5 (AID 2283599)
How it was run: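 HCT-116 cells carrying a p53-inducible beta-lactamase reporter were seeded at 4000 cells/well and dosed after 5 h with compound in DMSO (217-fold dilution). After 16 h at 37C, CCF4-AM substrate was added for 2 h, and the 460/530 nm emission ratio was scored as gain-of-signal versus DMSO.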

SMILES | outcome | AC50
CNC(=C[N+](=O)[O-])NCCSCc1csc(CN(C)C)n1 | inactive | 
O=C1CCCCCCCCCCCCCC1 | inactive | 
CCCCCCC(O)CCCCCCCCCCC(=O)OC (stereo unspecified) | inactive | 
COC(=O)c1ccccc1 | inactive | 
O=S(=O)(O)c1cccc2ccccc12 | inactive | 
CC/C=C\CC/C=C/C(OCC)OCC | inactive | 
CN1CCCC1 | inactive | 
CCO[Si](CCCN)(OCC)OCC | inactive | 
CCCCCCC1CCC(=O)O1 (stereo unspecified) | inactive | 
O=[N+]([O-])c1ccccc1C(F)(F)F | inactive | 
CCC(=O)OCc1ccc(OC)cc1 | inactive | 
CCc1cc(C(N)=S)ccn1 | inactive | 
CCC(C)=NO | inactive | 
COc1cccc(OC)c1C(=O)O | inactive | 
CCCCCC1CCCC(=O)O1 (stereo unspecified) | inactive | 
Cc1cc(-n2nc3ccc(Cl)cc3n2)c(O)c(C(C)(C)C)c1 | inactive | 
CCCCCCC1CCCC(=O)O1 (stereo unspecified) | inactive | 
CC(C)=CCOC(=O)c1ccccc1 | inactive | 
CC(C)(C)NC(=O)[C@@H]1CN(Cc2cccnc2)CCN1C[C@@H](O)C[C@@H](Cc1ccccc1)C(=O)N[C@H]1c2ccccc2C[C@H]1O | inactive | 43.8 µM (active)
Oc1cccc2ccccc12 | inactive | 
C=CN1CCCCCC1=O | inactive | 
Oc1ccc(Oc2ccccc2)cc1 | inactive | 
CC(=O)CCc1ccccc1 | inactive | 
CNC[C@H](O)[C@@H](O)[C@H](O)[C@H](O)CO | inactive | 
CN(C)c1ccc(C(c2ccccc2)c2ccc(N(C)C)cc2)cc1 | inactive | 
c1ccc2c(c1)Oc1ccccc1S2 | inactive | 
CCCCCC[C@@H](O)C/C=C\CCCCCCCC(=O)O | inactive | 37.4 µM (active)

Test system: not listed separately
Assay: TOX21_p53_BLA_p5_viability: Viability Assessment in the Tox21 HCT-116 p53 Agonism Beta-lactamase Assay, Phase 5 (AID 2283600)
How it was run: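 Compounds, pinned from DMSO at 217-fold dilution, were left on the cells for 16 h. The viability endpoint was ATP content measured by CellTiter-Glo luminescence, where falling signal reflects cytotoxicity.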

SMILES | outcome | AC50
CNC(=C[N+](=O)[O-])NCCSCc1csc(CN(C)C)n1 | inactive | 
CCCCCCC(O)CCCCCCCCCCC(=O)OC (stereo unspecified) | inactive | 
COC(=O)c1ccccc1 | inactive | 
C/C=C(\C)C(=O)OCC/C=C\CC | inactive | 
C=CCOCC(CC)(CO)COCC=C | inactive | 
CCO[Si](CCCN)(OCC)OCC | inactive | 
O=[N+]([O-])c1ccccc1C(F)(F)F | inactive | 
CCc1cc(C(N)=S)ccn1 | inactive | 
COc1cccc(OC)c1C(=O)O | inactive | 
Cc1cc2nc3c(=O)[nH]c(=O)nc-3n(C[C@H](O)[C@H](O)[C@H](O)CO)c2cc1C | inactive | 
CCCCCCC1CCCC(=O)O1 (stereo unspecified) | inactive | 
c1ccc(CNc2ncnc3nc[nH]c23)cc1 | inactive | 
NC(=O)c1ccc(N)cc1 | inactive | 
CC(C)=CCOC(=O)c1ccccc1 | inactive | 
CC(C)(C)NC(=O)[C@@H]1CN(Cc2cccnc2)CCN1C[C@@H](O)C[C@@H](Cc1ccccc1)C(=O)N[C@H]1c2ccccc2C[C@H]1O |  | 37.5 µM (active)
Oc1cccc2ccccc12 | inactive | 
CC(=O)CCc1ccccc1 | inactive | 
CNC[C@H](O)[C@@H](O)[C@H](O)[C@H](O)CO | inactive | 
CN(C)c1ccc(C(c2ccccc2)c2ccc(N(C)C)cc2)cc1 | inactive | 
CCCCCC[C@@H](O)C/C=C\CCCCCCCC(=O)O | inactive | 

Target: Cellular tumor antigen p53 (Homo sapiens) (UniProt P04637)
Assay: TOX21_p53_BLA_p4_ratio: Tox21 HCT-116 p53 Agonism Beta-lactamase Assay, Ratio, Phase 4 (AID 2283601)
How it was run: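 HCT116 cells carrying an inducible beta-lactamase reporter were plated at 4000 cells/well, rested 5 h, then exposed to compounds in DMSO (217-fold dilution) for 16 h at 37C. CCF4-AM substrate was loaded 2 h at room temperature; 460/530 nm emission ratio scored gain-of-signal versus DMSO.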

SMILES | outcome | AC50
CCCCCCC(O)CCCCCCCCCCC(=O)OC (stereo unspecified) | inactive | 
COC(=O)c1ccccc1 | inactive | 
O=S(=O)(O)c1cccc2ccccc12 | inactive | 
C/C=C(\C)C(=O)OCC/C=C\CC | inactive | 
CN1CCCC1 | inactive | 
CCO[Si](CCCN)(OCC)OCC | inactive | 
O=[N+]([O-])c1ccccc1C(F)(F)F | inactive | 
CCC(=O)OCc1ccc(OC)cc1 | inactive | 
CCc1cc(C(N)=S)ccn1 | inactive | 
COc1cccc(OC)c1C(=O)O | inactive | 
CCCCCC1CCCC(=O)O1 (stereo unspecified) | inactive | 
Cc1cc2nc3c(=O)[nH]c(=O)nc-3n(C[C@H](O)[C@H](O)[C@H](O)CO)c2cc1C | inactive | 
CCCCCCC1CCCC(=O)O1 (stereo unspecified) | inactive | 
NC(=O)c1ccc(N)cc1 | inactive | 
CC(C)=CCOC(=O)c1ccccc1 | inactive | 
CC(C)(C)NC(=O)[C@@H]1CN(Cc2cccnc2)CCN1C[C@@H](O)C[C@@H](Cc1ccccc1)C(=O)N[C@H]1c2ccccc2C[C@H]1O |  | 39.8 µM (active)
Oc1cccc2ccccc12 | inactive | 
C=CN1CCCCCC1=O | inactive | 
Oc1ccc(Oc2ccccc2)cc1 | inactive | 
CC(=O)CCc1ccccc1 | inactive | 
CNC[C@H](O)[C@@H](O)[C@H](O)[C@H](O)CO | inactive | 
CN(C)c1ccc(C(c2ccccc2)c2ccc(N(C)C)cc2)cc1 | inactive | 
c1ccc2c(c1)Oc1ccccc1S2 | inactive | 
CCCCCC[C@@H](O)C/C=C\CCCCCCCC(=O)O | inactive | 73.6 µM (active)
